We go through 36 compounds from PubChem BioAssay (NCATS).

Assay [1] has as its target Calcium and integrin-binding protein 1 (Homo sapiens) (UniProt Q99828). Kind of assay: Primary qHTS for Identification of Calcium Integrin Binding Protein 1 (CIB1) Competitor (AID 1508620; active = well fitted curve in the direction sought with a large enough effect; an effect the other way counts as inactive or inconclusive;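 note: GST tagged CIB1 binding a fluorescein labelled alphaIIb integrin peptide tracer; top concentration of the series differs between compounds; % is set by controls: 0 for no effect and ±100 for the full control effect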). The essentials:
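Fluorescence polarization competition: CIB1-GST (1 uM final) preincubated with compound 15 min at room temperature, then FITC-labeled alphaIIb peptide (100 nM final) added for another 15 min. Polarization read at Ex 480/Em 540.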
Background: qHTS replaces the single test concentration by a dilution series.

The target in assay [2] is Cytochrome P450 2D6 (Homo sapiens) (UniProt P10635). The assay can be described thus: Cytochrome P450 family 2 subfamily D member 6 (CYP2D6) small molecule antagonists: luciferase biochemical (cell-free) qHTS assay (AID 1645840). For activity change, negative = inhibition: series mostly up to about 57 µM; % is set by controls: 0 for no effect and ±100 for the full control effect. Note: nearly all actives have a fitted effect of over 55% in size. Note: potency is the fitted concentration of half-maximal effect. The essentials: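 P450-Glo luminescent screen: recombinant CYP2D6 enzyme–proluciferin substrate mix preincubated with compound 10 min at room temperature, then NADPH regeneration added for 1 h at room temperature. Detection reagent added for 20 min; luciferin light read as relative luminescence units.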
Sequence of Cytochrome P450 2D6 (Homo sapiens) (P10635 whole entry, looked up): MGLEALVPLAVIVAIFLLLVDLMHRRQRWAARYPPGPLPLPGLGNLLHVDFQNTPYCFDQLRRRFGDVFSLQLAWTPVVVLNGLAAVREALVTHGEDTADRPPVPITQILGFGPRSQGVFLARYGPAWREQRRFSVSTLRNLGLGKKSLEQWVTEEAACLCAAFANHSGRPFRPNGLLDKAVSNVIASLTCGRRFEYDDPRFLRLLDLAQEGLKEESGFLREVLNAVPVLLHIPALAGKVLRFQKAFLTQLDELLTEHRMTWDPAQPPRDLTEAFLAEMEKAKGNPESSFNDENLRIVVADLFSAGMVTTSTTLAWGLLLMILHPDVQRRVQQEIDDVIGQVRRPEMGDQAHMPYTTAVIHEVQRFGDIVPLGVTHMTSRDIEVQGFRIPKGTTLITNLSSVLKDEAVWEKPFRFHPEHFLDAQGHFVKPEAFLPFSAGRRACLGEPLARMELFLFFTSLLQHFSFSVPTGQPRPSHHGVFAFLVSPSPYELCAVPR

Assay [3] is described as follows: A High-Content qHTS Against Drug Library for the Identification of Small Molecules that Inhibit DYT1 Early Onset Primary Dystonia-Associated Cell Pathology (AID 1645839; calls by dose curve; note: series mostly up to about 46 µM). In a few lines: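 Readout: %pathology, the punctate EGFP-TorsinA distribution from imaging, as the primary channel and cell count as the toxicity counterscreen. HEK293 Flp-In cells expressing delE TorsinA were induced with tetracycline and treated with compound for 48 h.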

The target in assay [4] is Cytochrome P450 2C9 (Homo sapiens) (UniProt P11712). The assay can be described thus: Cytochrome P450 family 2 subfamily C member 9 (CYP2C9) small molecule antagonists: luciferase biochemical (cell-free) qHTS assay (AID 1645842). For activity change, negative = inhibition: series mostly up to about 57 µM; % is set by controls: 0 for no effect and ±100 for the full control effect. Note: nearly all actives have a fitted effect of over 55% in size. Note: potency is the fitted concentration of half-maximal effect. In a few lines:
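Luminescence, after 20 min with luciferin detection reagent, reflected CYP2C9 turnover during a 1 h NADPH-driven reaction at 37C. Enzyme-substrate mix contained 0.4% bovine serum albumin and was preincubated with compound 10 min at room temperature.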

Assay [5] addresses N-terminal Xaa-Pro-Lys N-methyltransferase 1 (Homo sapiens) (UniProt Q9BV86). Kind of assay: Confirmatory qHTS for Inhibitors of N-terminal methyltransferase 1 (NTMT1): MTaseGlo Assay (AID 1645874; active = well fitted curve in the direction sought with a large enough effect; an effect the other way counts as inactive or inconclusive; note: nearly all actives have a fitted effect of over 65% in size; note: potency is the fitted concentration of half-maximal effect;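 for activity change, negative = inhibition: luminescence from SAH made as NTMT1 methylates SPKRIA peptide using SAM; series mostly up to about 100 µM; 0% = DMSO control and -100% = no-enzyme control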). The essentials: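 NTMT1 (125 nM) preincubated 15 min with compound and 100 uM SAM, then 1 uM SPKRIA peptide added for 30 min at room temperature. SAH detected by MTase-Glo luminescence; normalized to no-enzyme and DMSO controls, fitted to 4-parameter Hill.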

The nature of assay [6]: Primary qHTS for inhibitors of nuclear receptor binding SET domain protein 2 (NSD2) in an isogenic RCH-ACV NSD2 p.E1099K mutant (9B) (AID 1645876; active = well fitted curve in the direction sought with a large enough effect; an effect the other way counts as inactive or inconclusive; note: nearly all actives have a fitted effect of over 70% in size; note: potency is the fitted concentration of half-maximal effect).
Assay [7] addresses Cytochrome P450 3A4 (Homo sapiens) (UniProt P08684). The assay can be described thus: Cytochrome P450 family 3 subfamily A member 4 (CYP3A4) small molecule antagonists: luciferase qHTS assay (AID 1645841). Note: nearly all actives have a fitted effect of over 45% in size. The essentials: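 P450-Glo CYP3A4 enzyme with proluciferin substrate was preincubated with DMSO-dissolved compounds for 10 min at room temperature. NADPH regeneration solution started a 1 h reaction. Detection reagent stopped it, and luminescence was read after 20 min.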

The structures appear in SMILES notation. Inconclusive results are not listed. A number with no mark means an inactive call. Active and inactive are the calls of the source. Unless noted, calls come from the whole dose curve; as a rule, active = well fitted curve in the direction sought with a large enough effect in the repeat runs; inconclusive = weak or mixed curves; inactive = no such curve, though single readings can be large; an effect the other way counts as inactive or inconclusive.

Sequence of Cytochrome P450 3A4 (Homo sapiens) (P08684 whole entry, looked up): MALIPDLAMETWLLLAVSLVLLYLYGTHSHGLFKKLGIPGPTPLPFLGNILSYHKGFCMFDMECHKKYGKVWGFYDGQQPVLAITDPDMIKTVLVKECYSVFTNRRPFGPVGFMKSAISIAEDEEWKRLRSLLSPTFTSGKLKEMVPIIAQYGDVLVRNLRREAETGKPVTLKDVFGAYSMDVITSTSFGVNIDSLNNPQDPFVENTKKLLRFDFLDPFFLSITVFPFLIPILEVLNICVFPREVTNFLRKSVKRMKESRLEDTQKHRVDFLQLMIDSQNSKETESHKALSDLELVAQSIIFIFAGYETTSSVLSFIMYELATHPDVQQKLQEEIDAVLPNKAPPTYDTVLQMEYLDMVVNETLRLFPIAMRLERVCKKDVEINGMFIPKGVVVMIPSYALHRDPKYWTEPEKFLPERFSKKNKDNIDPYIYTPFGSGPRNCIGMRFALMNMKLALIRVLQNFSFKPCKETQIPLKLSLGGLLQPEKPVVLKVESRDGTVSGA
Sequence of Cytochrome P450 2C9 (Homo sapiens) (P11712 whole entry, looked up): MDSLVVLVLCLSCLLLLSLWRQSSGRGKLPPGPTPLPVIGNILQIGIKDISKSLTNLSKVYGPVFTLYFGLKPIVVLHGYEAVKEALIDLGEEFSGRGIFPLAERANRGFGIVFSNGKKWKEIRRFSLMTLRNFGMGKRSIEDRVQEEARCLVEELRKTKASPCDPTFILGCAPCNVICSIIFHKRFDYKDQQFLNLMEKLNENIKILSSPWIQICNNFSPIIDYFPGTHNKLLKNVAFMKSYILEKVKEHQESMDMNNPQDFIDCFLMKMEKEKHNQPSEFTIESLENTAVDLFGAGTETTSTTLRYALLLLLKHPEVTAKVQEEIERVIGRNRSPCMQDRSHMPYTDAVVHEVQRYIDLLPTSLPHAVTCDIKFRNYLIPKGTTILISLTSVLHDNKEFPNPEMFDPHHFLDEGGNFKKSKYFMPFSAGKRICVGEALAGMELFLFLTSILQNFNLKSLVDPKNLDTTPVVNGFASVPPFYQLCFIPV
Sequence of Calcium and integrin-binding protein 1 (Homo sapiens) (Q99828 whole entry, looked up): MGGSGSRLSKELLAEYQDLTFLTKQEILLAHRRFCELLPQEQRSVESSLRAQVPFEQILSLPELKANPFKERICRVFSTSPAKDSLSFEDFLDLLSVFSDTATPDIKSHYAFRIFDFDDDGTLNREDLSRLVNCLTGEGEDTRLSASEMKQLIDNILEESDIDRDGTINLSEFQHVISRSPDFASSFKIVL
Sequence of N-terminal Xaa-Pro-Lys N-methyltransferase 1 (Homo sapiens) (Q9BV86 whole entry, looked up): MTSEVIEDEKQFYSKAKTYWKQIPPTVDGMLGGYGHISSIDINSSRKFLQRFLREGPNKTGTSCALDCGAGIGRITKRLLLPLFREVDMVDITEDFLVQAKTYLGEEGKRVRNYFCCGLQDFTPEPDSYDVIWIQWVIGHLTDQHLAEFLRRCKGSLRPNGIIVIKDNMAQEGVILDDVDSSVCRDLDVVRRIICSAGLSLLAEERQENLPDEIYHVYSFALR

Consider `CC(=O)O[C@@H]1[C@H](O)[C@@H](O[C@@H]2O[C@@H](C)[C@H](O[C@@H]3OC[C@@H](O)[C@H](O[C@@H]4OC[C@@H](O)[C@H](O)[C@H]4O)[C@H]3O)[C@@H](O[C@@H]3O[C@H](CO)[C@@H](O)[C@H](O)[C@H]3O)[C@H]2O)[C@H](OC(=O)[C@]23CCC(C)(C)C[C@H]2C2=CCC4[C@@]5(C)CC[C@H](O[C@@H]6O[C@H](C(=O)O)[C@@H](O)[C@H](O[C@@H]7OC[C@@H](O)[C@H](O)[C@H]7O)[C@H]6O[C@@H]6O[C@H](CO)[C@H](O)[C@H](O)[C@H]6O)[C@@](C)(C=O)C5CC[C@@]4(C)[C@]2(C)CC3)O[C@@H]1C` (stereo partly drawn), for which the activity change, negative = inhibition in assay [1] is -6.59% [at 12.4 µM].

On to `C[C@@H](O)[C@H](NC(=O)c1ccc(C#Cc2ccc(CN3CCOCC3)cc2)cc1)C(=O)NO`, for which the Potency result in assay [1] was “inactive”.

In the case of `CC(C)c1cccc2c(-c3ccccc3)cc(-c3ccc(-c4ccc(C(=O)O)cc4)[nH]3)nc12`, the Potency result in assay [1] and in assay [2] was “inactive” each time.

For the compound `CC(C)(C)CCN1C[C@@H]2C(CNC(=O)c3cc(Cl)cc(Cl)c3)[C@@H]2C1` (stereo partly drawn), the Potency result in assay [1] is “inactive”. In assay [2], the Potency was 3.79 µM (active).

`N#C[C@@H]1CCCN1C(=O)CNC12CC3CC(CC(O)(C3)C1)C2`: the Potency entry in assay [1] was “inactive”.

Regarding `CCOCCOC(=O)/C=C/c1ccc(OC)cc1`, the Potency result in assay [1], in assay [3] and in assay [2] was “inactive” in each case.

Turning to `CC/C=C/CC1=C(CCCCC(CCC(=O)O)OC(C)=O)CCC1=O` (stereo not drawn), in assay [1], the Potency result is “inactive”.

For `CO[C@H]1O[C@@H]2O[C@]3(C)CC[C@H]4[C@H](C)CC[C@@H]([C@H]1C)[C@@]24OO3`, the Potency result in assay [1] is “inactive”.

As for `CNS(=O)(=O)CC1CCC(N(C)c2ncnc3[nH]ccc23)CC1` (stereo not drawn), the Potency result in assay [1] and in assay [2] was “inactive” in each case.

Consider `COc1cc2ncnc(Nc3cccc(Cl)c3F)c2cc1OC(=O)N1CCN(C)C[C@H]1C`, for which, in assay [1], the Potency result was “inactive”.

Consider `OCC1OC(Oc2cc(O)cc(/C=C/c3ccc(O)cc3)c2)C(O)C(O)C1O` (stereo not drawn), for which the Potency entry in assay [1] was “inactive”.

In the case of `C[C@@H](Oc1cc(-n2cnc3ccc(OC4CCN(C)CC4)cc32)sc1C(N)=O)c1ccccc1C(F)(F)F`, in assay [1], the Potency entry is “inactive”. The Potency in assay [2] was 8.49 µM (active); in assay [4], 8.49 µM (active); in assay [5], 12.6 µM (active); in assay [6], 0.0325 µM (active).

Take `Cc1ccc(S(=O)(=O)n2ccc(-c3c(-c4ccc(Cl)cc4)noc3C)n2)cc1`: the Potency result in assay [1] and in assay [2] was “inactive” throughout. In assay [4], the Potency was 5.35 µM (active).

For the compound `Oc1ccc2nc(CN3CCC(Cc4ccccc4F)CC3)[nH]c2c1`, the Potency entry in assay [1] was “inactive”. Besides, the values for the Potency in assay [2] and in assay [4] were 0.0379 µM (active) and 10.7 µM (active), respectively.

As to `CN(C)CCn1cc(S(=O)(=O)c2cccc(F)c2)c2cccnc21`, the Potency entry in assay [1] was “inactive”. Also, in assay [2], the Potency was 21.3 µM (active).

Turning to `COC(C(=O)N1Cc2[nH]nc(NC(=O)c3ccc(N4CCN(C)CC4)cc3)c2C1)c1ccccc1` (stereo not drawn), the Potency result in assay [1], in assay [2], in assay [7] and in assay [4] was “inactive” throughout. Further, in assay [6], the Potency was 0.0515 µM (active).

Take `CC(Cc1cc2c(c(C(N)=O)c1)N(CCCO)CC2)NCCOc1ccccc1OCC(F)(F)F` (stereo not drawn): the Potency entry in assay [1] was “inactive”. In assay [2], the Potency is 7.56 µM (active).

On to `CON(C)C(=O)[C@H](O)[C@H](Cc1ccccc1)NC(=O)c1cc2cc(Cl)ccc2[nH]1`, for which the Potency result in assay [1] is “inactive”. Moreover, in assay [2], the Potency was 21.3 µM (active).

For `Cc1c(C(=O)Nc2ccc(N3CC(C)OC(C)C3)nc2)cccc1-c1ccc(OC(F)(F)F)cc1` (stereo not drawn), the Potency result in assay [1], in assay [2] and in assay [4] was “inactive” throughout.

`Nc1nc2c(c(N3CCNCC3)n1)CCC1=C2[C@@H]2CCCC[C@@H]2O1`: in assay [1], the Potency entry is “inactive”. Further, the Potency in assay [2] was 19 µM (active).

For the compound `CC1CCCCN1S(=O)(=O)c1ccc(N2CCCC2=O)cc1` (stereo not drawn), the Potency result in assay [1], in assay [2], in assay [7] and in assay [6] was “inactive” in each case. The Potency in assay [4] is 15.1 µM (active).

`CCN(CC)Cc1ccc(C(=O)N(CCc2ccccc2OC)[C@@H]2CCNC2)cc1`: the Potency result in assay [1] and in assay [4] was “inactive” throughout. Moreover, the Potency in assay [2] was 13.5 µM (active).

Turning to `Cn1nc(C(C)(C)C)cc1C(=O)NC(Cc1cccc(Cl)c1)C(=O)NCC#N` (stereo not drawn), the Potency result in assay [1] was “inactive”. The Potency in assay [2] and in assay [4] was 15.1 µM (active) in each case.

Take `Cc1cc(C)c2c(N)c(C(=O)NCc3ccc(Cl)cc3)sc2n1`: the Potency entry in assay [1] and in assay [5] was “inactive” throughout. For the same compound, the results for the Potency in assay [2] and in assay [4] were 13.5 µM (active) and 1.9 µM (active), respectively.

Turning to `NC(=O)C(CCC(F)(F)F)N(Cc1ccc(-c2ncon2)cc1F)S(=O)(=O)c1ccc(Cl)cc1` (stereo not drawn), the Potency result in assay [1] is “inactive”. Also, the Potency in assay [2] is 12 µM (active).

`C=C(F)c1sc(CNCCCNc2cc(=O)c3ccccc3[nH]2)c(C)c1Br`: the Potency entry in assay [1] is “inactive”. In addition, the Potency is 1.07 µM (active) in assay [2] and 2.13 µM (active) in assay [4].

Regarding `c1cc(OCCCN2CCCCC2)ccc1CN1CCCCC1`, the Potency result in assay [1], in assay [2], in assay [7] and in assay [4] was “inactive” in each case.

For the compound `O=S(=O)(NC1CCC(c2cc(F)ccc2F)(S(=O)(=O)c2ccc(Cl)cc2)CC1)C(F)(F)F` (stereo not drawn), the Potency entry in assay [1] is “inactive”. Further, the Potency was 19 µM (active) in assay [2] and 0.425 µM (active) in assay [4].

Regarding `CSc1ccc(C(=O)N[C@@H]2CCCC[C@@H]2NC(=O)CNC(=O)c2cc(C(F)(F)F)ccc2NC(=O)NC(C)C)cc1`, the Potency entry in assay [1] was “inactive”. For the same compound, the results for the Potency in assay [2] and in assay [4] were 9.52 µM (active) and 3.01 µM (active), respectively.

As to `O=[N+]([O-])c1cn2c(n1)OCC(OCc1ccc(OC(F)(F)F)cc1)C2` (stereo not drawn), the Potency entry in assay [1] and in assay [2] was “inactive” each time.

On to `Cc1csc(NC(=O)c2ccc(COc3cccc(Cl)c3)o2)n1`, for which the Potency result in assay [1] was “inactive”. In addition, the Potency in assay [2] is 19 µM (active); in assay [4], 7.56 µM (active).

With `CC(C)(C(=O)NCC(F)(F)C(F)(F)F)C(=O)NC1C(=O)Nc2ccccc2-c2ccccc21` (stereo not drawn), the Potency result in assay [1] is “inactive”. For the same compound, the Potency in assay [2] is 10.7 µM (active); in assay [4] it was 9.52 µM (active).

For the compound `Cc1ccc(-c2ccc3c(ccc4sc5c(c43)NC[C@@H](C)NC5=O)n2)cn1`, the Potency result in assay [1], in assay [2] and in assay [4] was “inactive” in each case.

With `CC(=O)NC[C@H]1CN(c2ccc(N3CCN(C(=O)CO)CC3)c(F)c2)C(=O)O1`, the Potency entry in assay [1], in assay [2] and in assay [4] was “inactive” in each case.

Take `OC1CCC(Nc2ncc3nc(Nc4c(F)cc(F)cc4F)n([C@H]4CCOC4)c3n2)CC1` (stereo partly drawn): the Potency result in assay [1], in assay [2] and in assay [4] was “inactive” in each case.

For the compound `O=C(CCc1ccccc1)N1CCC(O)(Cn2cnc3cc(Cl)ccc3c2=O)CC1`, the Potency result in assay [1] was “inactive”. Also, the Potency is 4.25 µM (active) in assay [2] and 10.7 µM (active) in assay [4].
